Assay outcomes as filed in PubChem.
Eya2 phos inh – qHTS Assay for Inhibitors of the Phosphatase Activity of Eya2; recombinant Eya2, OMFP fluorescence dephosphorylation (OMFP is methylfluorescein phosphate); Potency, µM (series often up to 76.9 µM), for the others: top-dose activity, negative = inhibition, hits mostly inhibitors; hit rate 0.006% among 330,000; AID 488837, 2010; note: potency is the fitted concentration of half-maximal effect
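Eya2 (0.2 uM) preincubated 10 min at ambient with compound, then OMFP substrate added at 50 uM; 10 min reaction in 50 mM HEPES pH 7.5, 50 mM NaCl, 5 uM MgCl2, 0.05% BSA, 1 mM DTT. Fluorescence read at Ex 485/Em 525 nm.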
CtBP-E1A inh – qHTS Assay for Inhibitors of the CtBP/E1A Interaction. CtBP / adenovirus E1A interaction (AlphaScreen). AlphaScreen GST-E1A/His-CtBP binding, 1536-well; stronger effect = lower value. activity change, % (concentration not given with the values). hit rate 0.49% among 340,000; in the data active = activity change below about -65%; inconclusive = mostly about -30% to -63%
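GST-E1A and His-tagged CtBP (125 nM each as 5X stock) were preincubated with pin-transferred compound for 2 h at 37 °C in the dark, then glutathione donor and nickel acceptor beads were added for 1 h before AlphaScreen reading.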
Six1-Eya2 blk – qHTS Assay for Inhibitors of the Six1/Eya2 Interaction | Homeobox protein SIX1 (Homo sapiens) + Protein phosphatase EYA2 (Homo sapiens), … | AlphaScreen GST-Six1/His-Eya2 binding, biochemical; stronger effect = lower value | activity change, % (concentration not given with the values) | hit rate 0.56% among 360,000 | AID 651725, 2012; in the data active = activity change below about -65%; inconclusive = mostly about -30% to -63%
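Compounds are tested against tagged Six1 and Eya2 proteins bridged by glutathione donor and nickel acceptor beads; after a one-hour incubation at 37 °C without light, AlphaScreen emission is recorded.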
RGS4 inhibitor – Inhibitors of Regulator of G Protein Signaling (RGS) 4: qHTS; hit rate 0.039% among 390,000; Regulator of G-protein signaling 4 (Homo sapiens), P49798; Potency, µM (doses to about 114 µM), for the others: top-dose activity change, negative = inhibition, most hits filed as inhibitors; Transcreener GDP fluorescence polarization, RGS4-accelerated GTP hydrolysis; note: potency is the fitted concentration of half-maximal effect; nearly all actives have a fitted effect of over 75% in size
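MLSMR compounds (23 nl, pin-transferred) preincubated 10 min at room temperature with a 500nM (2x) first reagent, then RGS4 at 900nM (2x) plus Transcreener GDP mix added; fluorescence polarization (620/688 nm) read before and after 90 min at 30 °C.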
USP2a block – qHTS Assay for Inhibitors of Ubiquitin-specific Protease USP2a Using CHOP2 as the Reporter. Ubiquitin carboxyl-terminal hydrolase 2 (Homo sapiens), O75604. USP2 core, Ub-CHOP2 coupled fluorogenic reporter, 485/531. Potency, µM (titrated, usually from 38.3 µM), for inactives: at the top dose activity change, negative = inhibition, actives largely listed as inhibitors. hit rate 0.01% among 330,000;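 note: potency is the fitted concentration of half-maximal effect; plate controls were DMSO wells for no effect and full inhibition by NEM control for full effect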
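USP2 core (10nM final) preincubated 30min RT with compound in 20mM Tris-HCl pH 8.0, 2mM CaCl2, 2mM beta-mercaptoethanol, 0.05% CHAPS; 25nM Ub-CHOP2 plus 25nM reporter substrate added, fluorescence (Ex485/Em531) read after 60min.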
PI4K2A block – qHTS for small molecular inhibitors of PI4K2A; Phosphatidylinositol 4-kinase type 2-alpha (Homo sapiens), Q9BTU6; hit rate 0.13% among 420,000; activity change, negative = inhibition, % at 76.9 µM; AID 1346378, 2018; purified PI4K2A, ADP-Glo luminescence, 1 h; stronger effect = lower value; in the data active = activity change below about -50%; inconclusive = mostly about -30% to -49%;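 note: -100% = wells without enzyme as full effect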
Target sequence (Q9BTU6 whole entry, looked up): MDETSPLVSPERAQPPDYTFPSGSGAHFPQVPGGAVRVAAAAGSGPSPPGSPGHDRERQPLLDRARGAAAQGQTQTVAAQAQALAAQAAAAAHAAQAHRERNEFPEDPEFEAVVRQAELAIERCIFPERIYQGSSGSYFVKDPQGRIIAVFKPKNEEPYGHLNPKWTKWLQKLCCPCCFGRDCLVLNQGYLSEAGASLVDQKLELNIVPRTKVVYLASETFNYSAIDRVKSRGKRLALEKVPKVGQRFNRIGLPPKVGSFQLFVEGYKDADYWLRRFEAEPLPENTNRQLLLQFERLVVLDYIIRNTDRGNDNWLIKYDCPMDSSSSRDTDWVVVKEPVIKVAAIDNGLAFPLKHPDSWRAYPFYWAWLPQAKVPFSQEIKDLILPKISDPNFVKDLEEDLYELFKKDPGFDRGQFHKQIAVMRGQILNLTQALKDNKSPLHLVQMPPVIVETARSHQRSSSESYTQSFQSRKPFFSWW
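In this quantitative HTS, ADP production by PI4K2A was quantified luminescently after 1 h at ambient temperature; 100 microM adenosine served as plate-quality control.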
* hit, by the source's call; u = inconclusive; x = no result given; ! = not confirmed by another sample; [ ] = remark or other dose. Rows were chosen to be rich in hits. Some 0.72% of all compounds tested hit in one or more screens of this group. Unless noted, calls come from the whole dose curve; as a rule, active = well fitted curve in the direction sought with a large enough effect; inconclusive = small, poorly fitted or top-dose-only effect, or another doubt; inactive = no such curve, though single readings can be large; an effect the other way counts as inactive or inconclusive. Unless noted, % is set by controls: 0 for no effect and ±100 for the full control effect.

SMILES | Eya2 phos inh | CtBP-E1A inh | Six1-Eya2 blk | RGS4 inhibitor | USP2a block | PI4K2A block
CCOc1ccc(/C=C2\CCc3ccccc3C2=O)cc1 | -11% | -10 | -3 | 12% | 3% | u
Cc1cc(C(=O)OCC(=O)Nc2cccc(S(N)(=O)=O)c2)c(C)o1 | 2% | -68* | -16 | 9% | 0% | 0
COc1cc(OC)c(OC)cc1CN1CCc2nc(N3CCN(c4ccccc4F)CC3)ncc2C1 | x | x | x | 16% | x | 2
Nc1ccc2c(c1Cl)C(=O)c1ccc(N)c(Cl)c1C2=O | -1% | x | -78* | -9% | 4% | u
O=c1ccc(-c2ccc(S(=O)(=O)NCC3CCN(Cc4ccccc4F)CC3)s2)n[nH]1 | 3% | -88* | -84* | 6%[56.9 µM] | 2% | 6
Cc1cc(N/N=C/c2ccc(O)cc2O)nc(-n2nc(C)cc2C)n1 | 2% | -80* | -70* | 0% | -2% | 1
NC(Cc1ccc(F)cc1)c1csc(Nc2cc(Oc3ccccc3)ncn2)n1 (stereo unspecified) | x | -26 | -19 | x | x | -8
COc1ccc(C(=O)Nc2ccccc2C(=O)Nc2ccc(C(=O)O)cc2)cc1 | -21% | -12 | 0 | -36% | -1% | 0
COc1ccc(C(=O)OCC(=O)c2ccc[nH]2)cc1 | 10% | -13 | 9 | -16% | 0% | 1
CCOC(=O)Cc1nnc(NC(=O)C(CC)Sc2nnc3c4ccccc4n(C)c3n2)s1 (stereo unspecified) | -25% | -71* | u | 19% | 2% | 2
Cc1nn(-c2cccc(Cl)c2)c2c1C(c1cccnc1)C(C#N)=C(N)O2 (stereo unspecified) | 11% | 14 | -4 | u | -1% | -51*
COC(=O)C[C@H]1c2ccccc2S(=O)(=O)N1Cc1ccc(OC)cc1 | x | x | 5 | 14% | x | 1
CCCC(NC(=O)CCc1c(C)c2cc3c(-c4ccccc4)coc3cc2oc1=O)C(=O)O (stereo unspecified) | -12% | -68* | -17 | -12% | 2% | -2
Nc1cc2sc(-c3ccc(C(=O)O)cc3)nc2cc1Cl | -2% | 3 | -18 | -22% | 3% | -76*
c1cncc(-c2cccnc2)c1 | 13% | u | u | 3%[11.4 µM] | 0% | -65*
Cc1ccc(C(=O)Nc2ccccc2C(=O)N2CC(C)OC(C)C2)cc1 (stereo unspecified) | x | -5 | 3 | x | x | -2
COc1cccc2c(SCC(=O)N/N=C/c3ccc(O)cc3O)cc(C)nc12 | 7% | -66* | -79* | 18% | 3% | 3
COc1cc(OC)cc(C(=O)O/N=C(\N)c2ccccn2)c1 | -7% | x | 2 | 7% | 0% | -2
CC(C)(C)NC(=O)CCN(/N=C/c1ccc([N+](=O)[O-])o1)C1=NS(=O)(=O)c2ccccc21 | -18% | -74* | -88* | -20% | 9% | 4
COc1cc([N+](=O)[O-])cc(/C=N/NC(=O)Cn2nccc2C)c1O | 2% | -94* | -88* | -39%[11.4 µM] | 1% | -3
Cc1ccccc1N=Nc1c(C)[nH]n(-c2ccccc2)c1=O | -3% | 2 | -5 | -9% | 3% | -4
Nc1c(I)cc(I)c(C(=O)N(CCC(=O)O)c2ccccc2)c1I | x | x | x | x | x | -3
c1ccc(-c2cnc(-c3ccccn3)nn2)cc1 | x | -86* | -91* | 12% | x | u
